Measurements as given in PMC7862700, “An all-to-all approach to the identification of sequence-specific readers for epigenetic DNA modifications on cytosine”.

How the values were obtained:
Assay in all cases: DAPPL (digital affinity profiling via proximity ligation, sequencing); 10 mM Tris-HCl pH 7.5, 50 mM NaCl, 1 mM DTT, 4% glycerol, room temperature, 30 min; GST-TFs on glutathione beads, 16-mer random dsDNA library, 0.1% formaldehyde crosslink after washing; high values mean tight binding
FEV = molecular target: T1, FEV (Homo sapiens, UniProt Q99581 1-238); conditions: protein: recombinant; tags: N-terminal GST; dsDNA, one strand shown
T1 sequence: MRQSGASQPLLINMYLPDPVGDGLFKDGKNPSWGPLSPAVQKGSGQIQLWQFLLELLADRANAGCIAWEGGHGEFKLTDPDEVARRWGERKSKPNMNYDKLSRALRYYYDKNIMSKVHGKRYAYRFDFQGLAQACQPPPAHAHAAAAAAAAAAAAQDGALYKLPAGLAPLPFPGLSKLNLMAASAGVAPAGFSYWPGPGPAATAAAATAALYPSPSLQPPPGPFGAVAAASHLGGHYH
Method in brief: (§1)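 Binding signal is each hexamer's read frequency for a factor divided by its frequency in the tag-only sample. The factors were GST-fused human transcription factors from yeast, captured on glutathione beads, DNA-barcoded and pooled with that sample. Pools were incubated with 200 nmole of a random double-stranded 16-mer DNA library in Tris/NaCl/DTT/glycerol buffer at room temperature for 30 min, then washed, crosslinked with 0.1% formaldehyde, proximity-ligated with BsaI/T4 ligase (1 h, 37 °C), PCR-amplified and sequenced on an Illumina NextSeq500.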

ETV5 = ETV5 (Homo sapiens, UniProt P41161 1-510); conditions: protein: recombinant; tags: N-terminal GST; dsDNA, one strand shown
Method in brief: as §1

HSF1 = HSF1 (Homo sapiens, UniProt Q00613 1-529); conditions: protein: recombinant; tags: N-terminal GST; chain copies: 3; dsDNA, one strand shown
Method in brief: as §1

SPIC = molecular target: T2, SPIC (Homo sapiens, UniProt Q8N5J4 1-248); conditions: protein: recombinant; tags: N-terminal GST; dsDNA, one strand shown
T2 sequence: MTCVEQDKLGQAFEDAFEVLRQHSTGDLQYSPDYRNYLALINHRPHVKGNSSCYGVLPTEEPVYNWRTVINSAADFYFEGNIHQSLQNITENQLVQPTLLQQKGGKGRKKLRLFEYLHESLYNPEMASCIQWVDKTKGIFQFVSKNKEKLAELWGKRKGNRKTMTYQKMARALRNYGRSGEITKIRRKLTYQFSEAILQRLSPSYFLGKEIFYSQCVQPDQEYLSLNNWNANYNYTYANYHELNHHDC
Method in brief: as §1

ELF4 = ELF4 (Homo sapiens, UniProt Q99607 1-663); conditions: protein: recombinant; tags: N-terminal GST; dsDNA, one strand shown
Method in brief: as §1

ELK4 = molecular target: T3, ELK4 (Homo sapiens, UniProt P28324-2 1-405); conditions: protein: recombinant; tags: N-terminal GST; dsDNA, one strand shown
T3 sequence: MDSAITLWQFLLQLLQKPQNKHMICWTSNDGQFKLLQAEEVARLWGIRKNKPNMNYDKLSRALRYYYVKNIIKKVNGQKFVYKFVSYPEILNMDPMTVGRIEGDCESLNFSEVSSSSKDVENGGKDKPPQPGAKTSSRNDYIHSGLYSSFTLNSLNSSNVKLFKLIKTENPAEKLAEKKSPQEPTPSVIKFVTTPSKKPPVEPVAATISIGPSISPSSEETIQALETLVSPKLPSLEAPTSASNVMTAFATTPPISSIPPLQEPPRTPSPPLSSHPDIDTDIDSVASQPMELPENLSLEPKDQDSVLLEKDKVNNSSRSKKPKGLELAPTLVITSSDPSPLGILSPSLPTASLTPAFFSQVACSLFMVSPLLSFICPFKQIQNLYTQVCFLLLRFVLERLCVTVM
Method in brief: as §1

ETV2 = molecular target: T4, ETV2 (Homo sapiens, UniProt O00321 1-342); conditions: protein: recombinant; tags: N-terminal GST; dsDNA, one strand shown
T4 sequence: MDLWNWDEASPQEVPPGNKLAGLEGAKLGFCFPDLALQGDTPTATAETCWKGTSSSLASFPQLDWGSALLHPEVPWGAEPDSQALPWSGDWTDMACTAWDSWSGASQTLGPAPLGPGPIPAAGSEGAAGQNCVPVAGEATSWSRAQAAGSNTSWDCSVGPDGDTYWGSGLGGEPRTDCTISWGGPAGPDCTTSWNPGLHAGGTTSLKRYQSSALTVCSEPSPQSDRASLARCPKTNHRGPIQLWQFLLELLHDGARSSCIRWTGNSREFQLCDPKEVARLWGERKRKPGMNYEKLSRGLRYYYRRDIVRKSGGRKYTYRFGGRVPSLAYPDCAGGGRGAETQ
Method in brief: as §1

ELF3 = molecular target: T5, ELF3 (Homo sapiens, UniProt P78545 1-371); conditions: protein: recombinant; tags: N-terminal GST; dsDNA, one strand shown
T5 sequence: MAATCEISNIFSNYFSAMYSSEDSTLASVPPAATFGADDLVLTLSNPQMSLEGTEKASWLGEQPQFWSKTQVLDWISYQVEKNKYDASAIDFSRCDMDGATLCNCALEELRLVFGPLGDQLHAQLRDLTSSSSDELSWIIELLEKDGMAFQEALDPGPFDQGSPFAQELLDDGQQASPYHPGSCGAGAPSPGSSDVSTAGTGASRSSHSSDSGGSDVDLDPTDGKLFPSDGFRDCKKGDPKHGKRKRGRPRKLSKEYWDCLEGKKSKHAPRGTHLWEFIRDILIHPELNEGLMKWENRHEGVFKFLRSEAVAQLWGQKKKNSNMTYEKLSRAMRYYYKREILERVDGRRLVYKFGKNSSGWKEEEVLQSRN
Method in brief: as §1

CRX = CRX (Homo sapiens, UniProt O43186 1-299); conditions: protein: recombinant; tags: N-terminal GST; dsDNA, one strand shown
Method in brief: as §1

ETV1 = ETV1 (Homo sapiens, UniProt P50549 1-477); conditions: protein: recombinant; tags: N-terminal GST; dsDNA, one strand shown
Method in brief: as §1

ERF = molecular target: T6, ERF (Homo sapiens, UniProt P50548 1-548); conditions: protein: recombinant; tags: N-terminal GST; dsDNA, one strand shown
T6 sequence: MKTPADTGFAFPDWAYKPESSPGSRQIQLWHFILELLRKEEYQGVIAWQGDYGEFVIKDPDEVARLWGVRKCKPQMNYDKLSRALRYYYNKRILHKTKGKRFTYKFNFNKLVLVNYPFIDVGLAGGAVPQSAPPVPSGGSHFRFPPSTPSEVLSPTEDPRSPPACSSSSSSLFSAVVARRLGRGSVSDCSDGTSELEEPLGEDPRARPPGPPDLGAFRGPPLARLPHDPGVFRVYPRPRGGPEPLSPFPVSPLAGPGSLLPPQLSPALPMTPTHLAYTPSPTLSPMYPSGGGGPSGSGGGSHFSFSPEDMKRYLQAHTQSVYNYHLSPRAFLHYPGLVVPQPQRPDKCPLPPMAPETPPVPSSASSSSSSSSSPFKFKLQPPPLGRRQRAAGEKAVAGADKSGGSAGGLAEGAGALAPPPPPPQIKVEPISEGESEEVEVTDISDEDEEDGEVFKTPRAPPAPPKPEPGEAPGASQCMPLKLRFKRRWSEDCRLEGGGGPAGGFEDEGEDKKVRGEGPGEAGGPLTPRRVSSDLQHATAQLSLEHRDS
Method in brief: as §1

ETV3L = molecular target: T7, ETV3L (Homo sapiens, UniProt Q6ZN32 1-361); conditions: protein: recombinant; tags: N-terminal GST; dsDNA, one strand shown
T7 sequence: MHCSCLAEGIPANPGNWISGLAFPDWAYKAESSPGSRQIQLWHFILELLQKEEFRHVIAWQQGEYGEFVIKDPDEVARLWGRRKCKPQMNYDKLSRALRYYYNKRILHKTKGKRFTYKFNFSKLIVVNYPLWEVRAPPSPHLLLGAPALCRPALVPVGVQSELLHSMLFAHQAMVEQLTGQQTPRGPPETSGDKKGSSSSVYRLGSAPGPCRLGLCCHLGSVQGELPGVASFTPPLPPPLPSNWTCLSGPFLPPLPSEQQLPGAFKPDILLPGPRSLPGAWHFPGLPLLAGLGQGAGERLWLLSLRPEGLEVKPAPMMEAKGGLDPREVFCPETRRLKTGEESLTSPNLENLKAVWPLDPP
Method in brief: as §1

ETS2 = molecular target: T8, ETS2 (Homo sapiens, UniProt P15036 1-469); conditions: protein: recombinant; tags: N-terminal GST; dsDNA, one strand shown
T8 sequence: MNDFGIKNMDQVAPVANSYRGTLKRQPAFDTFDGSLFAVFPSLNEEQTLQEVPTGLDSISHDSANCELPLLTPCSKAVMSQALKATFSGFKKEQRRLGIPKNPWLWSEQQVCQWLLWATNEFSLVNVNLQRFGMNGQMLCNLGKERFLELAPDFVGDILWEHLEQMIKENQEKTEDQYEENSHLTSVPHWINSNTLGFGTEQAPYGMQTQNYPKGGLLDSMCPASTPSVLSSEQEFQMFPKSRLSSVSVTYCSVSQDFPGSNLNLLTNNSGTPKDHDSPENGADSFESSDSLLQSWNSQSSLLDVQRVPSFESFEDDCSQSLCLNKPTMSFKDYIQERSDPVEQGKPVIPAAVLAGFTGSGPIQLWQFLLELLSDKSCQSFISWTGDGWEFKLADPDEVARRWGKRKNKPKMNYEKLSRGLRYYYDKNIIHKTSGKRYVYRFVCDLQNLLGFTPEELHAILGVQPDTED
Method in brief: as §1

SPDEF = molecular target: T9, SPDEF (Homo sapiens, UniProt O95238 1-335); conditions: protein: recombinant; tags: N-terminal GST; dsDNA, one strand shown
T9 sequence: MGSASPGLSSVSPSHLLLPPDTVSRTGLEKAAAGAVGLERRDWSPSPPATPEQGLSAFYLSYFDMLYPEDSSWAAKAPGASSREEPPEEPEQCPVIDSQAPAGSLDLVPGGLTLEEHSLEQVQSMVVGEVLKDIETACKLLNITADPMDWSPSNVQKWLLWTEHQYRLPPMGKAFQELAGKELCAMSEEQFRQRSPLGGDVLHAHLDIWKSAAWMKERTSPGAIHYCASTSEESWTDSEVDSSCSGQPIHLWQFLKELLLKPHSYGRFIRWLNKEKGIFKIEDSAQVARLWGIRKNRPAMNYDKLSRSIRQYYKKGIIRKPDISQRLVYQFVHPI
Method in brief: as §1

ETV7 = molecular target: T10, ETV7 (Homo sapiens, UniProt Q9Y603 1-341); conditions: protein: recombinant; tags: N-terminal GST; dsDNA, one strand shown
T10 sequence: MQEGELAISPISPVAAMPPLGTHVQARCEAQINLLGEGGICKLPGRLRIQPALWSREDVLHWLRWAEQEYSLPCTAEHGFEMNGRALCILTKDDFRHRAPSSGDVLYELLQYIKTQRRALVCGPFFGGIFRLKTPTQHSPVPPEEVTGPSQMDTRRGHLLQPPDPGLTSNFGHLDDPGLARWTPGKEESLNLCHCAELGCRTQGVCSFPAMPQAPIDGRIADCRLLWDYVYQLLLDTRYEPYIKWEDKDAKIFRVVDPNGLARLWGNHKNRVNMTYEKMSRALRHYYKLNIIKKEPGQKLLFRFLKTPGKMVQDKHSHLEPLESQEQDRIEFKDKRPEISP
Method in brief: as §1

ELF5 = molecular target: T11, ELF5 (Homo sapiens, UniProt Q9UKW6-2 1-255); conditions: protein: recombinant; tags: N-terminal GST; dsDNA, one strand shown
T11 sequence: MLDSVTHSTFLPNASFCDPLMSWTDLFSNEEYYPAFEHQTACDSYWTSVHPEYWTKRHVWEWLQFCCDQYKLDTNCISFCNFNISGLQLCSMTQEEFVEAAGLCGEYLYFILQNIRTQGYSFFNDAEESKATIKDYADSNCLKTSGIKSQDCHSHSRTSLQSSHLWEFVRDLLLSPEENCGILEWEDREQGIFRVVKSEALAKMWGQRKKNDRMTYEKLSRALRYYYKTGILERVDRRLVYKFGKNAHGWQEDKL
Method in brief: as §1

ETV3 = molecular target: T12, ETV3 (Homo sapiens, UniProt P41162-2 1-143); conditions: protein: recombinant; tags: N-terminal GST; dsDNA, one strand shown
T12 sequence: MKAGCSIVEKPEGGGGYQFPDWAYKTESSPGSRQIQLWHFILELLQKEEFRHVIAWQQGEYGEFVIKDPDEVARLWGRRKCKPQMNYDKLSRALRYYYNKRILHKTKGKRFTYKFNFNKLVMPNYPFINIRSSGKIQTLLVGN
Method in brief: as §1

ETV6 = ETV6 (Homo sapiens, UniProt P41212 1-452); conditions: protein: recombinant; tags: N-terminal GST; dsDNA, one strand shown
Method in brief: as §1

Sequence of CRX (O43186 whole entry): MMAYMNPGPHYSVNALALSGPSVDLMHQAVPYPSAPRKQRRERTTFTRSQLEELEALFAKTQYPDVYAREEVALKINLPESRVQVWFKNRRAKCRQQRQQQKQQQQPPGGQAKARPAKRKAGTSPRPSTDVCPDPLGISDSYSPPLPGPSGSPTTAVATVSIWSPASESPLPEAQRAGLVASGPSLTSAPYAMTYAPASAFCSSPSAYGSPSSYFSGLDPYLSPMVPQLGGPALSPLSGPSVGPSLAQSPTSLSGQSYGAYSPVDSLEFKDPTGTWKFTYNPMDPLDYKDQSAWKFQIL
Sequence of HSF1 (Q00613 whole entry): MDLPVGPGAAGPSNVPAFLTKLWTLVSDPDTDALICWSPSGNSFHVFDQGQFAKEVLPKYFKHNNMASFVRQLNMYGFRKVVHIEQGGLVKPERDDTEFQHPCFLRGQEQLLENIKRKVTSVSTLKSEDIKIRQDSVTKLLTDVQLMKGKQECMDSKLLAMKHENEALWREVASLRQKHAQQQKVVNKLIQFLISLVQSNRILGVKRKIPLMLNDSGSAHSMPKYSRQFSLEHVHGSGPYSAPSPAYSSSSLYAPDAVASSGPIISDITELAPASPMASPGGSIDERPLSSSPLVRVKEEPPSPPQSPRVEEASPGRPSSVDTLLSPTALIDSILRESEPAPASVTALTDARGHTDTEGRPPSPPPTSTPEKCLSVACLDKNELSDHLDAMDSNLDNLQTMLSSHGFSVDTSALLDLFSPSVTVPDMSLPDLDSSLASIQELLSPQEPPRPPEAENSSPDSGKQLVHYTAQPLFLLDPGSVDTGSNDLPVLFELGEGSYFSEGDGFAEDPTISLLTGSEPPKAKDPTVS
Sequence of ETV1 (P50549 whole entry): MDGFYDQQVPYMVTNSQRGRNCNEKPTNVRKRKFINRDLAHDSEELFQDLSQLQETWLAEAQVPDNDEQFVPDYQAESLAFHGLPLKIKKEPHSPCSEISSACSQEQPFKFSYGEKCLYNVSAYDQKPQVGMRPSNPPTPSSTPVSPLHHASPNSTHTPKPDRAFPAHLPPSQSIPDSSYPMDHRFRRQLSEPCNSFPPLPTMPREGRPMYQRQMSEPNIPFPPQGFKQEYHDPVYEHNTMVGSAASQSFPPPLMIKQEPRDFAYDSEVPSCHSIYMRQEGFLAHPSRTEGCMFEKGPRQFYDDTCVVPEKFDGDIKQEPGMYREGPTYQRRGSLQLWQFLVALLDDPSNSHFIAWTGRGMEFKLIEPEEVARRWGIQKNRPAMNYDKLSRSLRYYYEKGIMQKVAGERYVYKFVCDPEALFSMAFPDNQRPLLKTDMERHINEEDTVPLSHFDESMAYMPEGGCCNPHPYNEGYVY
Sequence of ELF4 (Q99607 whole entry): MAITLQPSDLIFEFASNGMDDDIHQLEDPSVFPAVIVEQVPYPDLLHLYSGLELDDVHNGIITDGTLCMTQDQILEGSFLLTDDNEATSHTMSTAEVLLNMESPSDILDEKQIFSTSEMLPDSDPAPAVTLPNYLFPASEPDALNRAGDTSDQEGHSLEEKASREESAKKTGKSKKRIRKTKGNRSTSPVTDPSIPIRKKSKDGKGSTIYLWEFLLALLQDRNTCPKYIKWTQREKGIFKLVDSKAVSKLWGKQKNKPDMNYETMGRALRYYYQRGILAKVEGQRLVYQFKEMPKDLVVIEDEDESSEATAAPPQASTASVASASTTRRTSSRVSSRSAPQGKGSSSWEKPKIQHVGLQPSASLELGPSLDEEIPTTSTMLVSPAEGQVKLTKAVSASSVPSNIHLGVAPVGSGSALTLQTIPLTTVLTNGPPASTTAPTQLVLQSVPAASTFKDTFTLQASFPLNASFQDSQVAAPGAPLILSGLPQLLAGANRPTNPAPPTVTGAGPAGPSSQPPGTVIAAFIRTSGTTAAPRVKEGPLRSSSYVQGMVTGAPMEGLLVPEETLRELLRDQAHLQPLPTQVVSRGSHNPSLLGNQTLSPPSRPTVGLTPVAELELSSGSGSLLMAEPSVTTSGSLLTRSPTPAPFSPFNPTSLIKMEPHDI
Sequence of ETV6 (P41212 whole entry): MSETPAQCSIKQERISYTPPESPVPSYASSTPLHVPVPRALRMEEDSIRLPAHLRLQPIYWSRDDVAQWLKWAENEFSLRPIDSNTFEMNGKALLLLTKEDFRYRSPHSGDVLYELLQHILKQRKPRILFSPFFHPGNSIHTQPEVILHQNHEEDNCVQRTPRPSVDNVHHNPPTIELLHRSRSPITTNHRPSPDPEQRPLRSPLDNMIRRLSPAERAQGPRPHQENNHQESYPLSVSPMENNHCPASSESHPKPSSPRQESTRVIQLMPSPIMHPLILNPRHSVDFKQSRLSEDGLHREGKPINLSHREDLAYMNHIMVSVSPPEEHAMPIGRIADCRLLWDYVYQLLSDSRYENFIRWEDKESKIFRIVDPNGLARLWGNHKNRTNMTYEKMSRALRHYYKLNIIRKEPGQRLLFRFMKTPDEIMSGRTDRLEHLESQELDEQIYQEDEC
Sequence of ETV5 (P41161 whole entry): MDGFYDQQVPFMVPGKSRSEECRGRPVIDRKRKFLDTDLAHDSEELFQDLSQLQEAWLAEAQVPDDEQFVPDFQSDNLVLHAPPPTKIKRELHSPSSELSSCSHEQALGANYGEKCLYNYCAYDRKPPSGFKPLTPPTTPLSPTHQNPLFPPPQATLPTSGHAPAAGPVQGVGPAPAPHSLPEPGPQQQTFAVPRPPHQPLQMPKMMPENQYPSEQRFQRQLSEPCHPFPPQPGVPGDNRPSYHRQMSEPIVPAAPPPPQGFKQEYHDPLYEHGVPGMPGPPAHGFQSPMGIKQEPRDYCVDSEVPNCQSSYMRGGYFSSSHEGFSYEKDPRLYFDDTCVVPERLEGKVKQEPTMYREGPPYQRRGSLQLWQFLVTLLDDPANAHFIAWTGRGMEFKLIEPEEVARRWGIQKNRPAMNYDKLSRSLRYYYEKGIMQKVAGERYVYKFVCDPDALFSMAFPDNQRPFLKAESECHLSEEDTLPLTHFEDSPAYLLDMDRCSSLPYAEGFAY

For TCCCAT, which binding signal (FEV) is on record?
The binding signal was 1.32 fold enrichment (6-mer frequency, TF over GST control).

And the binding signal (ETV5)?
Its binding signal is 1.34 fold enrichment (6-mer frequency, TF over GST control).

What about the binding signal (HSF1) of the same sequence?
The binding signal was 1.21 fold enrichment (6-mer frequency, TF over GST control).

And the binding signal (SPIC)?
The binding signal was 1.45 fold enrichment (6-mer frequency, TF over GST control).

What about the binding signal (ELF4) of the same sequence?
The binding signal was 1.29 fold enrichment (6-mer frequency, TF over GST control).

What about the binding signal (ELK4) of the same sequence?
The binding signal was 1.27 fold enrichment (6-mer frequency, TF over GST control).

And the binding signal (ETV2)?
Its binding signal is 1.41 fold enrichment (6-mer frequency, TF over GST control).

What about the binding signal (ELF3) of the same sequence?
The binding signal was 1.44 fold enrichment (6-mer frequency, TF over GST control).

And the binding signal (CRX)?
The binding signal was 1.43 fold enrichment (6-mer frequency, TF over GST control).

And the binding signal (ETV1)?
Its binding signal is 1.37 fold enrichment (6-mer frequency, TF over GST control).

What about the binding signal (ERF) of the same sequence?
The binding signal was 1.4 fold enrichment (6-mer frequency, TF over GST control).

What about the binding signal (ETV3L) of the same sequence?
The binding signal was 1.38 fold enrichment (6-mer frequency, TF over GST control).

What about the binding signal (ETS2) of the same sequence?
The binding signal was 1.4 fold enrichment (6-mer frequency, TF over GST control).

And the binding signal (SPDEF)?
The binding signal was 1.23 fold enrichment (6-mer frequency, TF over GST control).

What about the binding signal (ETV7) of the same sequence?
Its binding signal is 1.28 fold enrichment (6-mer frequency, TF over GST control).

What about the binding signal (ELF5) of the same sequence?
Its binding signal is 1.44 fold enrichment (6-mer frequency, TF over GST control).

What about the binding signal (ETV3) of the same sequence?
The binding signal was 1.32 fold enrichment (6-mer frequency, TF over GST control).

What about the binding signal (ETV6) of the same sequence?
Its binding signal is 1.37 fold enrichment (6-mer frequency, TF over GST control).
